DAX1 inh-1 = inhibits human nuclear receptor DAX1. P51843. HEK293 Gal4-DAX1 luciferase reporter, luminescence. inhibition, % at 6.75 µM. 340,000 compounds, 0.99% hits;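 active means inhibition above the mean over all tested compounds plus 3 SD, cut at about 4.2% in these data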;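 further: 0% = DAX1-transfected cells with DMSO and 100% = empty-vector control cells with DMSO; inhibition shows as a rise in luminescence from relieved DAX1 repression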
Target sequence (P51843 207-470 limits assumed): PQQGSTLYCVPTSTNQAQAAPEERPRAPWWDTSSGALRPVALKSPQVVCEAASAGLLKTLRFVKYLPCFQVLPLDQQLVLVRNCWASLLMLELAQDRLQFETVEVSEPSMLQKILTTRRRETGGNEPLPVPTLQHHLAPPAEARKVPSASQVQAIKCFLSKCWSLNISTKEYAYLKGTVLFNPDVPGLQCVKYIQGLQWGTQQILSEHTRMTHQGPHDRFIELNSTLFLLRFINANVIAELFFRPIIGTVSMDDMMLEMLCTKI
SMARCA2 activ = activators of SMARCA2 function | MG213 cells, MMTV-luciferase reporter, dexamethasone, overnight | activation, % at 9.1 µM | 370,000 compounds, 1% hits | AID 652017; in the data active means activation above about 7.8%;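 further: 0% = vehicle wells and 100% = reference activator wells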
hgDAF12 agonist = agonists of H. glycines DAF-12 nuclear receptor | HEK293 GAL4-hgDAF12 UAS-luciferase reporter, agonist luminescence; normalized to butyrate control | activation, % at 6.8 µM | 370,000 compounds, 1.8% hits;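 active means activation above a cutoff set at the mean of all screened compounds plus 3 SD, cut at about 10% in these data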;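 further: 0% = DMSO wells and 100% = sodium butyrate wells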
ssDAF12 agonist = S. stercoralis DAF-12 activation, primary screen. HEK293 ssDAF-12/GRIP1 lit1-tk-luc reporter, luminescence; % of 3 µM dafachronic acid response. 370,000 compounds, 1% hits. AID 652126. activation, % at 6.8 µM;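 active means activation above the mean over all tested compounds plus 3 SD, cut at about 0.9% in these data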;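 further: 0% = DMSO-only wells and 100% = 3 µM delta7-dafachronic acid wells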
DAX1 inh-2 = DAX1 (NR0B1) inhibition, primary screen; HEK293T StAR-luciferase reporter, SF-1/DAX-1 repression relief; inhibition, % at 6.8 µM; 370,000 compounds, 1.1% hits;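 active means inhibition above the mean over all tested compounds plus 3 SD, cut at about 3.6% in these data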;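 further: 0% = DAX-1 cells with DMSO and 100% = cells lacking DAX-1 with DMSO; higher inhibition means more luminescence from relief of DAX-1 repression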
hcDAF-12 act = activators of H. contortus DAF-12 nuclear receptor; activation, % at 6.8 µM; HEK293 hcDAF-12 lit1-tk-luc reporter, luminescence; 0% DMSO, 100% Δ7-dafachronic acid; 370,000 compounds, 1.4% hits; AID 652067;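 active means activation above the mean of all tested compounds plus 3 SD, cut at about 5.5% in these data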;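 further: 100% = response to 3 µM Δ7-dafachronic acid high control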
SMARCA2 conf = SMARCA2 activation, confirmation screen. shares compounds with SMARCA2 activ. MG213 cells, MMTV-luciferase with dexamethasone, luminescence, overnight; MG213 cells expressing E1A, Rb sequestered; DMSO wells 0%, reference activator 100%. activation, % at 9.1 µM. 3,500 compounds, 30% hits. AID 652260;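 active means activation above its plate's cutoff, the mean activation of tested wells plus 3 SD, cut at about 7.9% in these data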
GAL4-VP16 Luc = GAL4-VP16 reporter activation counter-screen; AID 686939; 3,500 compounds, 41% hits; shares compounds with SMARCA2 activ; activation, % at 9.1 µM; HEK293 GAL4-VP16 pG5luc reporter, luciferase luminescence; scaled: DMSO wells 0%, SAHA wells 100%;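 active means activation above the solvent-only control well mean plus 3 SD, averaged across control plates, cut at about 5.2% in these data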
* hit, by the source's call; · = no result given. Sampled rows, rich in hits. Any-hit rate of the full collection: about 4.8%.

SMILES	DAX1 inh-1	SMARCA2 activ	hgDAF12 agonist	ssDAF12 agonist	DAX1 inh-2	hcDAF-12 act	SMARCA2 conf	GAL4-VP16 Luc
CC(=O)N1CCc2c(sc(NC(=O)c3ccc([N+](=O)[O-])o3)c2C#N)C1	0	8	2	0	-1	2	·	·
S=C(Nc1ccc(Cl)cc1Cl)N1CCOCC1	-1	-1	0	0	0	0	·	·
NC(=S)N/N=C/c1coc2c(ccc3ccccc32)c1=O	3	13*	5	1	0	5	2	3
Nc1nc(Sc2ccc([N+](=O)[O-])c3nonc23)c2[nH]cnc2n1	1	26*	-3	-1	-4	0	-15	1
COC(=O)c1ccc(/C(O)=C(\C#N)c2nc3ccccc3s2)cc1	1	4	5	0	1	5	·	·
O=C(NC1(C(=O)O)CCCC1)C(Cl)Cl	0	0	-1	-1	-1	-3	·	·
CCCc1nc(SCC(=O)c2ccc(F)cc2)c2ccccc2n1	-2	8.3*	4	-2	-3	-1	2	1
CCNC(=S)NNC(=O)c1ccccc1OC(F)F	0	-4	1	0	0	0	·	·
CSc1cccc(NC(=O)c2nnn(Cc3ccccc3)c2N)c1	0	0	0	-1	0	-2	·	·
Cn1c(CNC(=O)C2CCCCC2)cc2ccccc21	0	8.2*	1	-1	0	1	-1	0
Cc1cc(C)cc(NC(=O)CCc2c(C)nn(-c3ccc(N4CCCCC4)nn3)c2C)c1	0	11*	8	0	4.1*	0	3	6.3*
CC(=O)Nc1ccc(NC(=O)C(C)OC(=O)/C(C#N)=C/c2ccc(N(C)C)cc2)cc1 (stereo unspecified)	2	8.0*	8	0	2	1	8.7*	7.3*
O=C(NCc1cccnc1)c1cccs1	2	9.5*	0	-1	1	0	2	0
O=C(c1ccc(Cl)c([N+](=O)[O-])c1)N(Cc1cccc(Cl)c1)C1CCS(=O)(=O)C1 (stereo unspecified)	1	10*	-3	-1	-1	4	-4	1
Cc1cccc2c1ncc1c(=O)n(-c3ccccc3)[nH]c12	2	12*	8	0	2	3	8	11*
Cc1ccc(-c2noc(-c3ccccc3C(=O)N3CCCC3)n2)cc1	0	0	4	0	0	3	·	·
CCOC(=O)C1=C(C)N=c2s/c(=C3\C(=O)Nc4ccccc43)c(=O)n2C1c1ccc2c(c1)OCO2 (stereo unspecified)	2	11*	1	0	0	4	-2	0
COc1ccc(/C=C/C(=O)OCC(=O)N(C)c2c(N)n(Cc3ccccc3)c(=O)[nH]c2=O)cc1OC	-2	-1	-4	-1	0	-2	·	·
CC(=O)c1c(C)[nH]c(C(=O)OC(C)C(=O)Nc2ccc(C)c(S(=O)(=O)N3CCOCC3)c2)c1C (stereo unspecified)	0	1	-2	-1	0	-3	·	·
COc1ccc(N=Nc2cnc(C)nc2-c2ccccc2)cc1	-1	1	0	-1	0	-1	·	·
Cc1oc(-c2cccc(Cl)c2)nc1CN1CCC(C(=O)NCC2CCCO2)CC1 (stereo unspecified)	-1	-3	1	-2	-1	-2	·	·
CC(=O)N[C@@H](Cc1c[nH]c2ccccc12)C(=O)OCC(=O)Nc1ccc(Cl)c(S(=O)(=O)N(C)C)c1	-2	-3	3	-2	0	1	·	·
O=C(Nc1ccccn1)C(=O)N1CCCCC1	3	8.2*	5	-1	0	-1	4	2
Cc1cc(NC(=O)c2ccco2)ncc1NC(=O)Cc1ccccc1	1	11*	3	0	0	3	12*	3
c1cncc(Nc2nc(-c3cccs3)cs2)c1	2	·	·	·	·	·	·	·
SMILES	DAX1 inh-1	SMARCA2 activ	hgDAF12 agonist	ssDAF12 agonist	DAX1 inh-2	hcDAF-12 act	SMARCA2 conf	GAL4-VP16 Luc
O=C(N/N=C/c1ccccc1F)c1csc2c1CCCC2	2	12*	9	1	4	3	8.6*	10*
COc1ccc(C(CNC(=O)Cc2ccccc2)N2CCCCC2)cc1 (stereo unspecified)	-1	-1	0	-1	1	1	·	·
CCN1CCN(Cc2ccc(NC(=O)c3ccc(C)c(NC(=O)C(=O)c4c[nH]c5ccccc45)c3)cc2C(F)(F)F)CC1	1	0	3	0	1	3	·	·
COc1ccc(C(C)=O)cc1CN1C(=O)NC2(CCCCCCC2)C1=O	1	11*	-1	-1	0	-1	-4	1
O=C(c1ccccc1[N+](=O)[O-])N1CCC(Cc2ccccc2)CC1	0	-2	-2	-2	-1	-2	·	·
C(=C\c1nc(-c2ccncc2)no1)/c1ccccc1	2	8.1*	10	0	2	5	8.1*	5.3*
CCOC(=O)c1c(-c2cccc([N+](=O)[O-])c2)cn2ccccc12	0	0	0	-2	0	0	·	·
CC1CN(C(=O)c2ccc(CNS(=O)(=O)c3cccc(Cl)c3)cc2)CC(C)O1 (stereo unspecified)	1	-2	1	-1	-2	1	·	·
C=CCSc1nc(C)c(CC(=O)OCCCC)c(=O)[nH]1	0	-1	0	-1	1	-1	·	·
COC(=O)c1c(NC(=O)Cc2ccccc2)sc2c1CC(C)(C)NC2(C)C	1	12*	0	-2	0	-1	-1	1
CCCCN1C(=O)C(=O)N(CC(=O)N2CCN(c3ccccc3)CC2)C1=O	0	0	4	0	2	-1	·	·
COCc1cc(C)nc(N/N=C/c2ccc(Cl)c(Cl)c2)c1C#N	-2	8.3*	-2	-1	-1	-1	-2	0
CCN(CC)S(=O)(=O)c1ccc(C(=O)NNC(=O)c2cccs2)cc1	1	11*	-1	-1	-1	0	-1	2
CNS(=O)(=O)c1cn(CC(=O)NCc2ccc(OC)cc2)cc1S(=O)(=O)NC	2	-1	2	-2	0	-1	·	·
O=C(Nc1nc2ccc(S(=O)(=O)N3CCCCC3)cc2s1)c1cccnc1	1	-1	2	-1	-1	-1	·	·
O=C(CSc1nccn1-c1cccc(Cl)c1)NC1CCCC1	-1	0	0	-1	-2	-2	·	·

Bioassay records deposited in PubChem BioAssay by The Scripps Research Institute Molecular Screening Center.
